CYP2C19 act – increases human CYP2C19 enzyme activity; P33261; recombinant CYP2C19, luciferin-H EGE luminescence; stronger effect = higher value; 0 = fully inhibited enzyme, 1 = untreated enzyme; activation factor at 5 µM; 96,000 tested, under 10 active; AID 1025;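 active = activation factor of at least 2 at 5 µM in the primary screen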;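 note: 0 = wells with 2.5 mM tranylcypromine and 1 = vehicle-only wells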
Target sequence (P33261 whole entry, looked up): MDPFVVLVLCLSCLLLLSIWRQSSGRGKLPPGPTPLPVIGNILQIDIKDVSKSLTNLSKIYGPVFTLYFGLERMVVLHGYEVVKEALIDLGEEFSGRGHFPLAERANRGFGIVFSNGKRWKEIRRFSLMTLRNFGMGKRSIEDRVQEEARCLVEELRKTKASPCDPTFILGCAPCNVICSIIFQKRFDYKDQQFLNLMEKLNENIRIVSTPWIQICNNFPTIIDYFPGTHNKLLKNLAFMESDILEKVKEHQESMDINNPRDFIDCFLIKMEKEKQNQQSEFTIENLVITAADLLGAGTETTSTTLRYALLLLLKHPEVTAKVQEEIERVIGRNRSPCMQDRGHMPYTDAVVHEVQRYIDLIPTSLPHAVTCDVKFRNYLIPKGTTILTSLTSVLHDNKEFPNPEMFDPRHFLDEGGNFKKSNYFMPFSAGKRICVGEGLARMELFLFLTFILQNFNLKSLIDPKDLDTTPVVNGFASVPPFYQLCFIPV
CYP2C9 inhib – inhibitors of human CYP2C9. inhibition, % at 5 µM. P11712. CYP2C9 Supersomes, luciferin-H conversion, luminescence. 96,000 compounds, 20% hits. AID 777;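 active = blocking of liver enzyme CYP2C9 beyond about 50% at 5 µM, limit read from the data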
CYP2C9 act – increases human cytochrome P450 2C9 activity | P11712 | recombinant CYP2C9, luciferin-H conversion, luminescence; stronger effect = higher value; factor 1 = untreated enzyme, 0 = blocked | activation factor at 5 µM | 96,000 compounds, 1.4% hits;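 active = activation factor of 2 or more for CYP2C9 at a 5 µM dose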;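 note: 0 = sulfaphenazole-blocked wells and 1 = vehicle-only wells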
CD11b adhes enh – increases human CD11b/CD18 adhesion to fibrinogen | P05107+P11215 | K562 CD11b/CD18 adhesion to fibrinogen, ATPlite luminescence | activation, % at 10 µM | 93,000 compounds, 0.07% hits | AID 1499;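 active = 10 µM primary screen giving 50% or more activity, confirmed by 40% or more on retest at that dose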
CD11b adhes inh – blocks human CD11b/CD18 adhesion to fibrinogen; 93,000 compounds, 0.54% hits; inhibition, % at 10 µM; K562 CD11b/CD18 adhesion to fibrinogen, ATPlite luminescence; Mn2+ added to activate the integrin;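 active = primary inhibition of 50% or more at 10 µM, then 40% or more on retest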
CYP2C19 inh – blocks human cytochrome P450 2C19 | P33261 | CYP2C19 Supersomes, luciferin-H EGE luminescence, 30 min | inhibition, % at 5 µM | 96,000 compounds, 21% hits | AID 778;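 active = CYP2C19 inhibition above a set limit at 5 µM in the primary screen, cut at about 50% in these data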;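 note: plate controls were negative control wells for no effect and 2.5 mM tranylcypromine positive control for full effect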
An asterisk follows results filed as active; nt = no result shown. Rows were chosen to be rich in hits. Some 28% of all compounds tested hit in one or more screens of this group.

SMILES | CYP2C19 act | CYP2C9 inhib | CYP2C9 act | CD11b adhes enh | CD11b adhes inh | CYP2C19 inh
CC(=O)CC1(O)C(=O)N(Cc2ccccc2)c2ccccc21 (stereo unspecified) | 0.6 | 13 | 0.9 | nt | nt | 36
Cc1nc(NCc2ccco2)c2c(C)c(C)sc2n1 | 0.2 | 82* | 0.2 | -6 | 83* | 77*
Cc1ccc(SCCNC(=O)c2ccccc2)cc1 | 0.6 | 23 | 0.8 | nt | nt | 37
COc1ccc(S(=O)(=O)Nc2ccc3ccccc3c2)cc1C | 0 | 100* | 0 | -2 | 10 | 100*
C/C(=N\Nc1nc2c(s1)CCCC2)c1ccccc1 | 0.3 | 82* | 0.2 | 1 | 10 | 72*
CC(=O)c1c(C)[nH]c(C(=O)OCn2nnc3ccccc3c2=O)c1C | 0.9 | -9 | 1.1 | -4 | 6 | 11
C/C(=N\NC(=O)c1nn(C)cc1Br)c1cccc(NC(=O)C2CCCC2)c1 | 0.7 | -62 | 1.6 | 1 | 10 | 28
CCOC(=O)c1sc2nccc(N(C)C)c2c1N=CNOCc1c(F)cccc1Cl | 0.2 | 92* | 0.1 | 4 | -5 | 77*
Cc1ccc(/C(O)=C2/C(=O)C(=O)N(CCCn3ccnc3)C2c2ccccn2)cc1 (stereo unspecified) | 0.9 | 20 | 0.8 | nt | nt | 11
Cc1ccc(C)c(CSC2=NCCN2C(=O)Cc2ccc([N+](=O)[O-])cc2)c1 | nt | nt | nt | 3 | -1 | nt
O=C(CN1C(=O)CSC1=O)Nc1ccccc1F | 1 | 11 | 0.9 | -4 | 1 | 1
OCCNc1nc2ccccc2n1-c1ccccc1 | 0.6 | 15 | 0.8 | -3 | 10 | 39
CCOC(=O)N1CCN(C(=O)Nc2cccc(Cl)c2)CC1 | 0.4 | 18 | 0.8 | 0 | 7 | 61*
N#Cc1c(C(F)(F)F)cc(-c2ccccc2Cl)[nH]c1=O | 1.1 | 86* | 0.1 | -2 | 62* | -8
COc1ccc(Cn2c(-c3ccc(Br)cc3)c[n+]3ccccc23)cc1 | nt | nt | nt | 3 | 19 | nt
CC(=O)N(C)c1nc(-c2ccc(Cl)cc2)cs1 | 1.2 | -8 | 1.1 | -3 | -10 | -16
CCc1ccc(CNC(=O)CN2C(=O)COc3ccccc32)cc1 | 0.3 | -62 | 1.6 | 0 | -17 | 72*
CC(C)CNC(=S)NNC(=O)c1csc2c1CCC(C)C2 (stereo unspecified) | 0.5 | 6 | 0.9 | 0 | -4 | 52*
CN(CC(=O)Nc1ccc2c(c1)OCCO2)S(=O)(=O)c1cccc2cccnc12 | 0.2 | 94* | 0.1 | -3 | -6 | 78*
COC(=O)c1sc(N)c(C(=O)OC)c1COC(=O)c1c(C)noc1C | 0 | 97* | 0 | -3 | -2 | 96*
COc1ccc(OC)c(CN2CCCC(CO)C2)c1 (stereo unspecified) | 1.1 | -8 | 1.1 | 0 | -25 | -10
Cc1ccc2c(c1)c1c(n2CC(O)Cn2c(C)nc3ccccc32)CCCC1 (stereo unspecified) | 0.9 | 77* | 0.2 | 24 | 15 | 14
CCN1C(=O)/C(=C\c2cccs2)C(C(=O)OC)=C1C | 0.9 | 51* | 0.5 | 1 | -1 | 14
O=C(NCC1COCCO1)C1CCN(S(=O)(=O)c2ccccc2)CC1 (stereo unspecified) | 1 | 20 | 0.8 | -4 | -36 | 1
O=C(CCN1C(=O)COc2ccccc21)NCCC1=CCCCC1 | 0.4 | 9 | 0.9 | nt | nt | 63*
SMILES | CYP2C19 act | CYP2C9 inhib | CYP2C9 act | CD11b adhes enh | CD11b adhes inh | CYP2C19 inh
CCNc1nnc(-c2ccc(C)cc2)o1 | 0.4 | 19 | 0.8 | 7 | 5 | 61*
Cc1ccc(Nc2cc(-n3nc(C)cc3C)ncn2)c(C)c1 | 0.5 | 27 | 0.7 | -3 | -3 | 54*
Cn1cnnc1SCC(=O)Nc1ccccc1C(=O)NC1CCCC1 | 1 | -3 | 1 | -5 | 2 | 1
CCCCN(C)C/C(O)=C(\C#N)c1nc(-c2ccccc2)cs1 | 0.8 | -3 | 1 | -1 | -8 | 17
C/C(Cn1nnc([N+](=O)[O-])n1)=N\NC(=O)c1ccc(Cl)c(Cl)c1 | 0.9 | 5 | 0.9 | -1 | 4 | 13
Fc1ccc(NC(=S)NCCc2ccccc2)c(F)c1F | 0.2 | 45 | 0.6 | nt | nt | 83*
COC(=O)C1=C(C)N(C)C(C)=C(C(=O)OC)C1c1ccc(F)c(Br)c1 | 0.4 | 94* | 0.1 | nt | nt | 65*
O=C1CCn2nc(-c3ccc(Cl)cc3)cc2N1 | 1 | 8 | 0.9 | 2 | -10 | -5
CCOC(=O)C1=C(C)NC(C)=C(C(=O)OCC)C1c1ccc(O)cc1 | 0 | 98* | 0 | -3 | -15 | 98*
